Structures are written as SMILES. Activity calls are given as the source filed them. How the source made its calls, unless noted: active means hit-call score of the fitted dose curve at least 0.9, where 1 is the maximum; inactive means score below 0.9.

The values that follow come from PubChem BioAssay (EPA / NIEHS).

Read-out in experiment [1]: Protein phosphatase 2A (PPP2R4), PTPA (gene 5524)
Put plainly: LTEA_HepaRG_PPP2R4: Life Technologies and Expression Analysis (LTEA) Assay for Protein phosphatase 2A (PPP2R4) using HepaRG (AID 2283522). As to conditions: mRNA level, 48 h; actives raise or lower the signal. In short, it runs like this:
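Cells were plated, cultured 48 h, switched to serum-free induction medium, then dosed for 48 h (8 points, max 100 uM, 0.5% DMSO). RNA was isolated and PPP2R4 expression measured by TaqMan qRT-PCR.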

Read-out in experiment [2]: Phosphatase and tensin (PTEN), PTEN (gene 5728)
Put plainly: LTEA_HepaRG_PTEN: Life Technologies and Expression Analysis (LTEA) Assay for Phosphatase and tensin (PTEN) using HepaRG (AID 2283523). As to conditions: mRNA level, 48 h; actives raise or lower the signal. The method in brief: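 HepaRG, 48 h exposure, 8-pt half-log series from 100 uM top, 0.5% DMSO vehicle, duplicates. Readout: Fluidigm qRT-PCR of PTEN transcript; housekeeping normalization (ACTB, GAPDH, POLR2A). Gain or loss fitted relative to DMSO baseline.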

Read-out in experiment [3]: solute carrier (SLC22A1), SLC22A1 (gene 6580)
Kind of experiment: LTEA_HepaRG_SLC22A1: Life Technologies and Expression Analysis (LTEA) Assay for solute carrier (SLC22A1) using HepaRG (AID 2283524). The note with it: mRNA level, 48 h; actives raise or lower the signal. In short, it runs like this:
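qRT-PCR readout (TaqMan, Fluidigm arrays) of SLC22A1 transcript, normalized to three housekeeping genes; bidirectional curve fit relative to 0.5% DMSO vehicle. Differentiated human HepaRG cells, 48 h chemical exposure, top concentration 100 uM, half-log steps, eight points.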

Read-out in experiment [4]: Pyruvate Dehydrogenase Kinase 4 (PDK4), PDK4 (gene 5166)
Put plainly: LTEA_HepaRG_PDK4: Life Technologies and Expression Analysis (LTEA) Assay for Pyruvate Dehydrogenase Kinase 4 (PDK4) using HepaRG (AID 2283525). The note with it: mRNA level, 48 h; actives raise or lower the signal. The method in brief:
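HepaRG (human liver line), 48 h chemical exposure, 8-pt half-log CRC top 100 uM, 0.5% DMSO vehicle, duplicates. Readout: TaqMan qRT-PCR of PDK4 mRNA, housekeeping-normalized; gain/loss fit relative to DMSO baseline.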

Read-out in experiment [5]: NAD(P)H dehydrogenase [quinone] 1 (NQO1), NQO1 (gene 1728)
Kind of experiment: LTEA_HepaRG_NQO1: Life Technologies and Expression Analysis (LTEA) Assay for NAD(P)H dehydrogenase [quinone] 1 (NQO1) using HepaRG (AID 2283526). As to conditions: mRNA level, 48 h; actives raise or lower the signal. The method in brief:
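Transcript induction or suppression is quantified by qRT-PCR in human HepaRG liver cells dosed for 48 hours. Eight half-log concentrations topping at 100 uM are used, with 0.5% DMSO as vehicle and baseline.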

Read-out in experiment [6]: Nuclear factor erythroid 2-related factor 2 (Homo sapiens) (UniProt Q16236)
Kind of experiment: LTEA_HepaRG_NFE2L2: Life Technologies and Expression Analysis (LTEA) Assay for Nuclear factor erythroid 2-related factor 2 (NFE2L2) Transcription Factor using HepaRG (AID 2283527).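 On outcome: TaqMan qRT-PCR transcript level normalised to ACTB GAPDH and POLR2A housekeeping genes.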 As to conditions: mRNA level, 48 h; actives raise or lower the signal. In short, it runs like this:
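HepaRG, 48 h dosing, 8-pt half-log series from 100 uM in 0.5% DMSO, duplicates. Read-out: NFE2L2 mRNA by qRT-PCR (ACTB/GAPDH/POLR2A normalization). Bidirectional curve fit vs DMSO baseline.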

Read-out in experiment [7]: succinate dehydrogenase complex iron sulfur subunit B (SDHB), SDHB (gene 6390)
Put plainly: LTEA_HepaRG_SDHB: Life Technologies and Expression Analysis (LTEA) Assay for succinate dehydrogenase complex iron sulfur subunit B (SDHB) using HepaRG (AID 2283528). The note with it: mRNA level, 48 h; actives raise or lower the signal. The method in brief:
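A human HepaRG culture in serum-free induction medium received test chemicals for 48 h over an eight-point range capped at 100 uM. SDHB expression change was quantified by qRT-PCR.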

Read-out in experiment [8]: Signal transducer and activator of transcription 3 (Homo sapiens) (UniProt P40763)
Kind of experiment: LTEA_HepaRG_STAT3: Life Technologies and Expression Analysis (LTEA) Assay for Signal transducer and activator of transcription (STAT3) using HepaRG (AID 2283529). As to conditions: mRNA level, 48 h; actives raise or lower the signal. In short, it runs like this: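 HepaRG, 48 h exposure, 8-pt half-log series (top 100 uM), 0.5% DMSO vehicle, duplicates. Readout: STAT3 transcript by Fluidigm qRT-PCR, housekeeping-normalized; bidirectional fit vs DMSO baseline.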

Read-out in experiment [9]: solute carrier (SLCO1B1), SLCO1B1 (gene 10599)
Put plainly: LTEA_HepaRG_SLCO1B1: Life Technologies and Expression Analysis (LTEA) Assay for solute carrier (SLCO1B1) using HepaRG (AID 2283530). As to conditions: mRNA level, 48 h; actives raise or lower the signal. In short, it runs like this: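 Differentiated human HepaRG cells, plated 48 h, switched to serum-free induction medium and exposed in duplicate for 48 h to 8 half-log concentrations (top 100 uM) in 0.5% DMSO. SLCO1B1 mRNA by TaqMan qRT-PCR, normalized to ACTB/GAPDH/POLR2A.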

Read-out in experiment [10]: sulfotransferase 2A1 (SULT2A1), SULT2A1 (gene 6822)
Kind of experiment: LTEA_HepaRG_SULT2A1: Life Technologies and Expression Analysis (LTEA) Assay for sulfotransferase 2A1 (SULT2A1) using HepaRG (AID 2283531). The note with it: mRNA level, 48 h; actives raise or lower the signal. In short, it runs like this: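 Differentiated human HepaRG cells in serum-free induction medium were exposed for 48 h to eight half-log concentrations (top 100 uM, 0.5% DMSO). SULT2A1 mRNA was measured by qRT-PCR, normalized to ACTB, GAPDH and POLR2A, and fitted bidirectionally against DMSO.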

Read-out in experiment [11]: Transforming Growth Factor (TGFA), TGFA (gene 7039)
Put plainly: LTEA_HepaRG_TGFA: Life Technologies and Expression Analysis (LTEA) Assay for Transforming Growth Factor (TGFA) using HepaRG (AID 2283532). The note with it: mRNA level, 48 h; actives raise or lower the signal. The method in brief: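 qRT-PCR read-out of TGFA transcript, normalized to three housekeeping genes, fitted bidirectionally against 0.5% DMSO baseline. Human HepaRG cultures received chemicals for 48 h at eight half-log concentrations, top 100 uM.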

Read-out in experiment [12]: Transforming Growth Factor (TGFB1), TGFB1 (gene 7040)
Kind of experiment: LTEA_HepaRG_TGFB1: Life Technologies and Expression Analysis (LTEA) Assay for Transforming Growth Factor (TGFB1) Transporter using HepaRG (AID 2283533). The note with it: mRNA level, 48 h; actives raise or lower the signal. The method in brief:
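Differentiated human HepaRG cells in serum-free induction medium were exposed in duplicate for 48 h to eight concentrations (top 100 uM, half-log steps, 0.5% DMSO). TGFB1 mRNA was quantified by qRT-PCR, normalized to ACTB, GAPDH, POLR2A, and fitted bidirectionally against DMSO.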

Read-out in another experiment: TIMP1, TIMP1 (gene 7076)
Kind of experiment: LTEA_HepaRG_TIMP1: Life Technologies and Expression Analysis (LTEA) Assay for TIMP1 using HepaRG (AID 2283534). As to conditions: mRNA level, 48 h; actives raise or lower the signal. The method in brief:
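Differentiated human HepaRG cells in serum-free induction medium were exposed 48 h to chemicals (8 half-log concentrations, top 100 uM, 0.5% DMSO). TIMP1 mRNA was quantified by TaqMan qRT-PCR, normalized to ACTB/GAPDH/POLR2A; bidirectional fit versus DMSO.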

Read-out in experiment [13]: Tumor necrosis factor receptor 1 (TNFRSF1A), TNFRSF1A (gene 7132)
Kind of experiment: LTEA_HepaRG_TNFRSF1A: Life Technologies and Expression Analysis (LTEA) Assay for Tumor necrosis factor receptor 1 (TNFRSF1A) using HepaRG (AID 2283535). As to conditions: mRNA level, 48 h; actives raise or lower the signal. The method in brief: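 Differentiated human HepaRG cells were exposed in duplicate for 48 h in serum-free induction medium to eight concentrations (top 100 uM, half-log steps, 0.5% DMSO). TNFRSF1A mRNA was quantified by qRT-PCR, normalized to ACTB, GAPDH and POLR2A, then fitted bidirectionally against DMSO.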

Read-out in experiment [14]: Thyroid Hormone Responsive (THRSP), THRSP (gene 7069)
Kind of experiment: LTEA_HepaRG_THRSP: Life Technologies and Expression Analysis (LTEA) Assay for Thyroid Hormone Responsive (THRSP) using HepaRG (AID 2283536). The note with it: mRNA level, 48 h; actives raise or lower the signal. The method in brief:
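qRT-PCR read-out (Fluidigm TaqMan), housekeeping-normalized (ACTB/GAPDH/POLR2A). HepaRG, 48 h chemical exposure, 8-pt half-log series from 100 uM in 0.5% DMSO, duplicates. Bidirectional curve fit vs 0.5% DMSO baseline.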

Read-out in experiment [15]: UDP glucuronosyltransferase (UGT1A1), UGT1A1 (gene 54658)
Put plainly: LTEA_HepaRG_UGT1A1: Life Technologies and Expression Analysis (LTEA) Assay for UDP glucuronosyltransferase (UGT1A1) using HepaRG (AID 2283538). The note with it: mRNA level, 48 h; actives raise or lower the signal. In short, it runs like this:
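Cells are plated, cultured 48 h, switched to serum-free induction medium, then dosed 48 h at eight concentrations (max 100 uM, 0.5% DMSO). RNA is isolated and UGT1A1 expression measured by qRT-PCR; changes versus DMSO are fitted in both directions.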

Read-out in experiment [16]: UDP glucuronosyltransferase (UGT1A6), UGT1A6 (gene 54578)
Kind of experiment: LTEA_HepaRG_UGT1A6: Life Technologies and Expression Analysis (LTEA) Assay for UDP glucuronosyltransferase (UGT1A6) using HepaRG (AID 2283539). As to conditions: mRNA level, 48 h; actives raise or lower the signal. In short, it runs like this:
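Human HepaRG cells were dosed for 48 h in serum-free induction medium with 0.5% DMSO vehicle, eight-point half-log series from 100 uM, in duplicate. UGT1A6 mRNA was measured by qRT-PCR, normalized to ACTB, GAPDH, POLR2A, and fitted bidirectionally against DMSO.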

Read-out in experiment [17]: X-box binding protein 1 (XBP1), XBP1 (gene 7494)
Put plainly: LTEA_HepaRG_XBP1: Life Technologies and Expression Analysis (LTEA) Assay for X-box binding protein 1 (XBP1) using HepaRG (AID 2283540). The note with it: mRNA level, 48 h; actives raise or lower the signal. The method in brief: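 Differentiated human HepaRG cells in serum-free induction medium were exposed in duplicate for 48 h to eight half-log concentrations up to 100 uM in 0.5% DMSO. XBP1 mRNA was quantified by qRT-PCR, normalised to ACTB, GAPDH and POLR2A, with bidirectional fitting against DMSO.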

Experiment [18] can be described thus: LTEA_HepaRG_LDH_cytotoxicity: Cytotoxicity Assessment in the Life Technologies and Expression Analysis (LTEA) Assay (AID 2283563; active means hit-call score of the fitted dose curve at least 0.9, where 1 is the maximum). In short, it runs like this: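 Differentiated human HepaRG cells, plated 48 h beforehand, were switched to serum-free induction medium and exposed for 48 h to eight half-log concentrations (top 100 uM) in 0.5% DMSO. LDH was measured in spent medium; activity was fitted relative to DMSO vehicle.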

Nuclear factor erythroid 2-related factor 2 (Homo sapiens), sequence (Q16236 whole entry, looked up): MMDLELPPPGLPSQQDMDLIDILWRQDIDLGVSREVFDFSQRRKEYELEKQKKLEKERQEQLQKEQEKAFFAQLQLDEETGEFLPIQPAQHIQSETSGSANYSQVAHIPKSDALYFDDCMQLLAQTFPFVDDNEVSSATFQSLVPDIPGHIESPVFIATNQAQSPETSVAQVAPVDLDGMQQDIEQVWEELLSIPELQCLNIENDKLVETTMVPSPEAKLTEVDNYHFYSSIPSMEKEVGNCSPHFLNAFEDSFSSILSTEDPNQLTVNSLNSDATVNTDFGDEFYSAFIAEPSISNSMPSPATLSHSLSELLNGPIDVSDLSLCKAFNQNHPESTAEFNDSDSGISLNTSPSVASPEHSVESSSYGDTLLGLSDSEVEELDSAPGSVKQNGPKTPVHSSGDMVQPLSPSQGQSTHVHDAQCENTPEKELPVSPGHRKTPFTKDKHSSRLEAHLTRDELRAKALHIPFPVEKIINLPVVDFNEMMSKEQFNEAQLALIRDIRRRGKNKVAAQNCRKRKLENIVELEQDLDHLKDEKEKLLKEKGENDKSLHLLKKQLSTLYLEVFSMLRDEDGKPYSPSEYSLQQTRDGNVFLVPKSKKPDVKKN
Signal transducer and activator of transcription 3 (Homo sapiens), sequence (P40763 whole entry, looked up): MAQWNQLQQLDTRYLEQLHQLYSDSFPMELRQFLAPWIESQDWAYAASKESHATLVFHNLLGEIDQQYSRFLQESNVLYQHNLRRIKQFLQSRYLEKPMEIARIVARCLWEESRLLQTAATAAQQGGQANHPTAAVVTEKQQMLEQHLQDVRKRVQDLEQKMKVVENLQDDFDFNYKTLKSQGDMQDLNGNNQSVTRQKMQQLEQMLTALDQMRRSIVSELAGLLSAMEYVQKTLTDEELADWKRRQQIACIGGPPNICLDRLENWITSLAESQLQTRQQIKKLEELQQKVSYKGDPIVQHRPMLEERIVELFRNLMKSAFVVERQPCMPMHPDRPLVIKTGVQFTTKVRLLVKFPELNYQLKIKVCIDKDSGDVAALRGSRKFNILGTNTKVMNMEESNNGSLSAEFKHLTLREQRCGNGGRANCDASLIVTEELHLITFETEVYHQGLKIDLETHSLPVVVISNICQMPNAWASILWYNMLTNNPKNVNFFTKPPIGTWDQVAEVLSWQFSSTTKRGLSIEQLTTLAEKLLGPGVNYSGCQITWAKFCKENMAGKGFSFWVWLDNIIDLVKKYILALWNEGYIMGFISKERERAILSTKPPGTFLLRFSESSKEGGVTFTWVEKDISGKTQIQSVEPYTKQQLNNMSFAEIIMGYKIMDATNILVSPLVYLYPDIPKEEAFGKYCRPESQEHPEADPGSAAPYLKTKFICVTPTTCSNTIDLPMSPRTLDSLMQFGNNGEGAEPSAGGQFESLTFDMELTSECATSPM

`CN(C)C(=O)Nc1cccc(C(F)(F)F)c1`: the call in [1], in experiment [2], in experiment [3], in [4], in experiment [5] and in [7] was inactive. Also, the call in experiment [8], in experiment [10], in [11], in [12], in experiment [14] and in experiment [16] was inactive. Moreover, the result in [17] and in [18] was inactive. Moreover, the AC50 in [6] is 50 µM (active); in experiment [9], 50 µM (active); with TIMP1, TIMP1 (gene 7076), 78.8 µM (active); in experiment [13], 81 µM (active); in experiment [15], 1.22 µM (active).

Take `COP(=O)(OC)OC(Br)C(Cl)(Cl)Br` (stereo unspecified): the compound was called inactive in [1], in experiment [2], in experiment [3], in experiment [4], in [6] and in [7]. Besides, the outcome in experiment [8] is “inactive”; in experiment [9] it was “inactive”; in experiment [11], “inactive”; in experiment [12], “inactive”; with TIMP1, TIMP1 (gene 7076), “inactive”; in experiment [13], “inactive”. The compound was classed as inactive in experiment [14], in experiment [15], in experiment [16] and in experiment [18]. For the same compound, the figures for the AC50 in experiment [5] and in experiment [10] were 21.1 µM (active) and 50 µM (active), respectively.

On to `CCc1cccc(CC)c1N(COC)C(=O)CCl`, for which the result in [1], in [2], in experiment [3], in experiment [5], in experiment [6] and in experiment [7] was inactive. Moreover, the outcome in experiment [8] is “inactive”; in [9], “inactive”; in [10], “inactive”; in experiment [11], “inactive”; in experiment [12] it was “inactive”; with TIMP1, TIMP1 (gene 7076) it was “inactive”. For the same compound, the compound was classed as inactive in experiment [13], in [14], in experiment [16], in [17] and in [18]. Besides, the results for the AC50 in experiment [4] and in [15] were 28.9 µM (active) and 66.5 µM (active), respectively.
